What all share (parameters): species or system human, MV4-11 + K-562 + COLO205 + SK-N-BE2 + OVCAR-8
One experiment deals with ADCK1. Particulars: read-out: apparent Kd; compound concentrations: 100 nM and 1000 nM (sheet 'Samples'), CATDS: 7.5755485484616303E-2; n = 1.
Another experiment deals with CLK1. Particulars: read-out: apparent Kd; compound concentrations: 100 nM and 1000 nM (sheet 'Samples'), CATDS: 0.119172303588979; n = 1.
The subject of a further experiment is CLK2. Conditions: read-out: apparent Kd; compound concentrations: 100 nM and 1000 nM (sheet 'Samples'), CATDS: 0.34791334092069898; n = 1.
In another experiment the test system is CLK4. Conditions: read-out: apparent Kd; compound concentrations: 100 nM and 1000 nM (sheet 'Samples'), CATDS: 0.107849742816713; n = 1.
The test system of a further experiment is T1, DJA1.
T1 construct: gene DNAJA1
Particulars: read-out: apparent Kd; compound concentrations: 100 nM and 1000 nM (sheet 'Samples'), CATDS: 8.1274220944096601E-2; n = 1.

The subject of a further experiment is MAPK14. Particulars: read-out: apparent Kd; compound concentrations: 100 nM and 1000 nM (sheet 'Samples'), CATDS: 9.4734585023085197E-2; n = 1.
For the next experiment, the system named is NQO2. Particulars: read-out: apparent Kd; compound concentrations: 100 nM and 1000 nM (sheet 'Samples'), CATDS: 8.1973384609640695E-2; n = 1.
The test system of a further experiment is PIP4K2C. Particulars: read-out: apparent Kd; compound concentrations: 100 nM and 1000 nM (sheet 'Samples'), CATDS: 7.6274821078241906E-2; n = 1.
The next experiment deals with STK16. Conditions: read-out: apparent Kd; compound concentrations: 100 nM and 1000 nM (sheet 'Samples'), CATDS: 8.9736368471695804E-2; n = 1.
The next experiment has as its system TESK2. Particulars: read-out: apparent Kd; compound concentrations: 100 nM and 1000 nM (sheet 'Samples'), CATDS: 7.0727879355670806E-2; n = 1.
A further experiment has as its system TGFBR2. Particulars: read-out: apparent Kd; compound concentrations: 100 nM and 1000 nM (sheet 'Samples'), CATDS: 7.2410579705908001E-2; n = 1.
The test system of another experiment is ADCK3. Particulars: read-out: apparent Kd, n = 1.
Another experiment relates to PI4KA. Conditions: read-out: apparent Kd; compound concentrations: 100 nM and 1000 nM (sheet 'Samples'), CATDS: 8.9803456150084393E-2; n = 1.
A further experiment relates to PIK3CA. Particulars: read-out: apparent Kd; compound concentrations: 100 nM and 1000 nM (sheet 'Samples'), CATDS: 0.36477997446567001; n = 1.
The test system of the next experiment is PIK3CB. Particulars: read-out: apparent Kd; compound concentrations: 100 nM and 1000 nM (sheet 'Samples'), CATDS: 0.118363122139114; n = 1.
The subject of another experiment is PIK3CD. Conditions: read-out: apparent Kd; compound concentrations: 100 nM and 1000 nM (sheet 'Samples'), CATDS: 0.63403927390637105; n = 1.
A further experiment deals with PIK3CG. Conditions: read-out: apparent Kd; compound concentrations: 100 nM and 1000 nM (sheet 'Samples'), CATDS: 0.133003472389642; n = 1.
A further experiment deals with PRKDC. Conditions: read-out: apparent Kd; compound concentrations: 100 nM and 1000 nM (sheet 'Samples'), CATDS: 9.9642367307020793E-2; n = 1.
The next experiment has as its system SRRT. Conditions: read-out: apparent Kd; compound concentrations: 100 nM and 1000 nM (sheet 'Samples'), CATDS: 7.4591136223679494E-2; n = 1.
In the next experiment the test system is TOP2B. Particulars: read-out: apparent Kd; compound concentrations: 100 nM and 1000 nM (sheet 'Samples'), CATDS: 7.4747311850649895E-2; n = 1.
The subject of the next experiment is AKT2. Conditions: read-out: apparent Kd; compound concentrations:100 nM and 1000 nM (sheet 'Samples'); n = 1.
For another experiment, the system named is CDK17. Particulars: read-out: apparent Kd; compound concentrations:100 nM and 1000 nM (sheet 'Samples'); n = 1.
A further experiment relates to CIT. Particulars: read-out: apparent Kd; compound concentrations:100 nM and 1000 nM (sheet 'Samples'); n = 1.
In the next experiment the test system is DCTPP1. Particulars: read-out: apparent Kd; compound concentrations:100 nM and 1000 nM (sheet 'Samples'); n = 1.
For another experiment, the system named is EPHA1. Particulars: read-out: apparent Kd; compound concentrations:100 nM and 1000 nM (sheet 'Samples'); n = 1.
The test system of another experiment is EPHB6. Particulars: read-out: apparent Kd; compound concentrations:100 nM and 1000 nM (sheet 'Samples'); n = 1.
For a further experiment, the system named is ERBB3. Conditions: read-out: apparent Kd; compound concentrations:100 nM and 1000 nM (sheet 'Samples'); n = 1.
In another experiment the test system is ERN2. Particulars: read-out: apparent Kd; compound concentrations:100 nM and 1000 nM (sheet 'Samples'); n = 1.
The next experiment deals with IGF1R. Particulars: read-out: apparent Kd; compound concentrations:100 nM and 1000 nM (sheet 'Samples'); n = 1.
The subject of another experiment is JAK2. Conditions: read-out: apparent Kd; compound concentrations:100 nM and 1000 nM (sheet 'Samples'); n = 1.
Another experiment has as its system MELK. Conditions: read-out: apparent Kd; compound concentrations:100 nM and 1000 nM (sheet 'Samples'); n = 1.
The test system of another experiment is PDGFRB. Particulars: read-out: apparent Kd; compound concentrations:100 nM and 1000 nM (sheet 'Samples'); n = 1.
The next experiment concerns PYGL. Conditions: read-out: apparent Kd; compound concentrations:100 nM and 1000 nM (sheet 'Samples'); n = 1.
The subject of a further experiment is RIOK2. Particulars: read-out: apparent Kd; compound concentrations:100 nM and 1000 nM (sheet 'Samples'); n = 1.
Another experiment has as its system TTN. Particulars: read-out: apparent Kd; compound concentrations:100 nM and 1000 nM (sheet 'Samples'); n = 1.
The subject of another experiment is GSK3A. Conditions: read-out: apparent Kd; compound concentrations: 100 nM and 1000 nM (sheet 'Samples'), CATDS: 0.39261135326021201; n = 1.
A further experiment concerns GSK3B. Particulars: read-out: apparent Kd; compound concentrations: 100 nM and 1000 nM (sheet 'Samples'), CATDS: 0.34419414793352499; n = 1.

Where two headings read alike, the source gives them in different places.

Potency estimated from few doses data for four compounds are collected here from paper PMC11062922 (Nature Chemical Biology, 2023).

For the compound `CCOc1ccc2c(-c3ccnc(Nc4cc(OC)cc(C(F)(F)F)c4)n3)cnn2n1` [GW807982X_KCGS], the potency estimated from few doses with ADCK1 is 1800 nM; in the experiment with CLK1, 672 nM; in the experiment with CLK2 it was 132 nM; in the experiment with CLK4 it was 811 nM; in the experiment with DJA1, 1500 nM; in the experiment on MAPK14 it was 1050 nM. In addition, the potency estimated from few doses in the experiment on NQO2 was 1470 nM; in the experiment with PIP4K2C, 1760 nM; in the experiment on STK16 it was 1190 nM; in the experiment with TESK2, 2180 nM; in the experiment with TGFBR2 it was 2040 nM.

Turning to `Nc1ncc(-c2ccc3nccc(-c4ccncc4)c3c2)cc1S(=O)(=O)N1CCOCC1` [GSK1627798A], the potency estimated from few doses is 1520 nM with ADCK3 (compound concentrations: 100 nM and 1000 nM (sheet 'Samples'), CATDS: 7.8381532556713998E-2); 893 nM in the experiment on PI4KA; 11.1 nM with PIK3CA; 366 nM in the experiment on PIK3CB; 3.67 nM with PIK3CD; 258 nM with PIK3CG. The potency estimated from few doses with PRKDC is 627 nM; with SRRT it was 1900 nM; in the experiment with TOP2B, 1880 nM.

On to `CNc1nc(-c2ccc3c(N)n[nH]c3c2)cc(N2C[C@@H](C(=O)NC3CCCCC3)CC[C@H]2C)n1` [GSK2334470], for which the potency estimated from few doses in the experiment with ADCK3 (compound concentrations:100 nM and 1000 nM (sheet 'Samples')) was 1180 nM; with AKT2 it was 1570 nM; in the experiment with CDK17, 2130 nM; in the experiment on CIT it was 1430 nM; in the experiment on DCTPP1, 1890 nM; with EPHA1 it was 845 nM. Moreover, the potency estimated from few doses in the experiment on EPHB6 was 1840 nM; in the experiment on ERBB3, 1360 nM; in the experiment with ERN2, 1440 nM; with IGF1R, 2360 nM; with JAK2 it was 470 nM; in the experiment with MELK it was 1640 nM. The potency estimated from few doses in the experiment on PDGFRB is 1950 nM; in the experiment with PYGL, 2020 nM; in the experiment with RIOK2, 2110 nM; in the experiment on TTN it was 945 nM.

For the compound `Cc1ccc(C)c(C2=C(c3cn(C)c4ccccc34)C(=O)NC2=O)c1` [RO0317699-000], the potency estimated from few doses was 629 nM with ADCK3 (compound concentrations: 100 nM and 1000 nM (sheet 'Samples'), CATDS: 0.28187952548436401); 316 nM in the experiment with GSK3A; 404 nM in the experiment with GSK3B.
